“And” between values parts separate entries of the source, which are not always exact repeats. Equal values may be shown once. Some compounds were tested as several samples or in several runs, with calls that do not always agree. The source made the active and inactive calls. Rule for the calls: active = hit-call score of the fitted dose curve at least 0.9, where 1 is the maximum; inactive = score below 0.9.
How the values were obtained:
[1] = BSK_hDFCGF_SRB: Viability Assessment in the BioMAP Diversity Plus: hDFCGF Assay (AID 2283061); settings: primary human foreskin fibroblasts;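 note: cells exposed to compound for 24 h before the read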
How it was run: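 Human foreskin fibroblasts in 96-well plates were treated 24 h. Total protein was measured by 0.1% SRB staining after 10% TCA fixation, read at 560 nm. Data were fitted bidirectionally against DMSO.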

[2] = read-out: TIMP metallopeptidase inhibitor 1 (TIMP1), TIMP1 (gene 7076); assay: BSK_hDFCGF_TIMP1: BioMAP Diversity Plus: hDFCGF Assay for TIMP metallopeptidase inhibitor 1 (TIMP1) Biomarker Activity (AID 2283062); settings: primary human foreskin fibroblasts; actives raise or lower the signal
How it was run: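 Human foreskin fibroblast primary cultures dosed for 24 h; secreted/surface TIMP-1 quantified by ELISA. Bidirectional curve fitting against DMSO baseline; cytotoxicity tracked in parallel cultures by SRB total-protein staining.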

[3] = read-out: Monokine induced gamma interferon (MIG), CXCL9 (gene 4283); assay: BSK_hDFCGF_MIG: BioMAP Diversity Plus: hDFCGF Assay for Monokine induced gamma interferon (MIG) Biomarker Activity (AID 2283063); settings: primary human foreskin fibroblasts; actives raise or lower the signal
How it was run: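 MIG/CXCL9 measured by ELISA 24 h after dosing primary human skin fibroblasts. Activity fitted in both directions against DMSO controls. Cytotoxicity was checked in parallel cultures by SRB staining read at 560 nm.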

[4] = read-out: Matrix Metallopeptidase 1 (MMP1), MMP1 (gene 4312); assay: BSK_hDFCGF_MMP1: BioMAP Diversity Plus: hDFCGF Assay for Matrix Metallopeptidase 1 (MMP1) Biomarker Activity (AID 2283064); settings: primary human foreskin fibroblasts; actives raise or lower the signal
How it was run: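 ELISA read-out of MMP1 from human foreskin fibroblasts (primary skin cells), 24 h post-dose. Gain or loss of signal was fitted bidirectionally versus DMSO negative control; cytotoxicity was checked by SRB in parallel cultures.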

[5] = read-out: Vascular cell adhesion molecule 1 (VCAM1), VCAM1 (gene 7412); assay: BSK_hDFCGF_VCAM1: BioMAP Diversity Plus: hDFCGF Assay for Vascular cell adhesion molecule 1 (VCAM1) Biomarker Activity (AID 2283065); settings: primary human foreskin fibroblasts; actives raise or lower the signal;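 for AC50: VCAM-1 protein level quantified by ELISA after 24 h chemical exposure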
How it was run: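 Human foreskin fibroblast primary cells dosed with chemical, VCAM-1 measured by ELISA at 24 h. Bidirectional curve fitting relative to DMSO as negative control/baseline.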

[6] = read-out: Plasminogen activator inhibitor-1 (PAI1), SERPINE1 (gene 5054); assay: BSK_hDFCGF_PAI1: BioMAP Diversity Plus: hDFCGF Assay for Plasminogen activator inhibitor-1 (PAI1) Biomarker Activity (AID 2283066); settings: primary human foreskin fibroblasts; actives raise or lower the signal
How it was run: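 Human skin fibroblast cultures receive chemical for 24 h before PAI-1 is measured by ELISA; signal changes are fitted bidirectionally against DMSO-treated wells.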

[7] = read-out: Intercellular Adhesion Molecule 1 (ICAM1), ICAM1 (gene 3383); assay: BSK_KF3CT_ICAM1: BioMAP Diversity Plus: KF3CT Assay for Intercellular Adhesion Molecule 1 (ICAM1) Biomarker Activity (AID 2283067); settings: primary human keratinocytes with fibroblasts; actives raise or lower the signal
How it was run: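 Human keratinocyte–foreskin fibroblast co-culture was treated for 24 h. Cell-surface ICAM-1 was quantified by ELISA, fitted bidirectionally relative to DMSO. Cytotoxicity was checked in parallel cultures by SRB total-protein staining.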

[8] = read-out: Interferon-gamma inducible Protein 10 (IP10), CXCL10 (gene 3627); assay: BSK_KF3CT_IP10: BioMAP Diversity Plus: KF3CT Assay for Interferon-gamma inducible Protein 10 (IP10) Biomarker Activity (AID 2283068); settings: primary human keratinocytes with fibroblasts; actives raise or lower the signal
How it was run: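 Signal is secreted/surface IP-10 by ELISA in a human primary skin co-culture of keratinocytes and foreskin fibroblasts, taken 24 h post-dosing; DMSO served as negative control.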

[9] = BSK_KF3CT_SRB: Viability Assessment in the BioMAP Diversity Plus: KF3CT Assay (AID 2283069); settings: primary human keratinocytes with fibroblasts;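 note: total protein by sulforhodamine B staining as a cytotoxicity measure; read 24 h after compound addition; fitted for both signal gain and loss against DMSO baseline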
How it was run: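 SRB read-out at 560 nm (0.1% stain, TCA-fixed cells) gauges overt cytotoxicity in a human skin keratinocyte–fibroblast co-culture 24 h post-dosing. Signal change was fitted bidirectionally relative to DMSO control.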

[10] = read-out: Interleukin-1 alpha (IL1a), IL1A (gene 3552); assay: BSK_KF3CT_IL1a: BioMAP Diversity Plus: KF3CT Assay for Interleukin-1 alpha (IL1a) Biomarker Activity (AID 2283070); settings: primary human keratinocytes with fibroblasts; actives raise or lower the signal
How it was run: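 Primary skin co-culture (keratinocytes, foreskin fibroblasts), 24 h exposure; ELISA for IL-1a; bidirectional curve fit vs DMSO.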

Measured: AC50

CC(C)(C)OOC(C)(C)CCC(C)(C)OOC(C)(C)C
inactive: all assays above

c1ccc(NNc2ccccc2)cc1
inactive: all assays above

Cn1cc(-c2ccccc2)c(=O)c(-c2cccc(C(F)(F)F)c2)c1
not listed: [3]
inactive: all other assays above

Nc1ccc([N+](=O)[O-])cc1
not listed: [3]
inactive: all other assays above

CO[C@@H]1[C@H](OC(=O)NC(=O)CCl)CC[C@]2(CO2)[C@H]1[C@@]1(C)O[C@@H]1CC=C(C)C
inactive: [6] | [7] | [9]
active: [1] 9.25 µM | [2] 5.82 µM | [3] 8.35 µM | [4] 11.6 µM | [5] 4.58 µM | [8] 8.27 µM | [10] 7.91 µM

CCC(C)c1ccc(O)cc1 (stereo unspecified)
inactive: all assays above

CC(C)(C)OOC(=O)c1ccccc1
inactive: [7] | [8] | [9] | [10]
active: [1] 30.9 µM | [2] 11.9 µM | [4] 20 µM | [5] 32.9 µM | [6] 7.15 µM

CCC12COCN1COC2
inactive: all assays above

Cc1ccc(N=C=O)cc1N=C=O
inactive: all assays above

COC(=O)Nc1nc2ccccc2[nH]1
not listed: [3]
inactive: all other assays above

Brc1ccc(Oc2ccccc2)cc1
inactive: all assays above

[As]#[In]
not listed: [3]
inactive: all other assays above

COC(=O)c1ccccc1N
inactive: all assays above

OCCOCCO
inactive: all assays above

Cc1ccc(N)c(N)c1
active: [3] 3.65 µM
not listed: [8]
inactive: all other assays above

CN(C)[C@@H]1C(=O)C(C(N)=O)=C(O)[C@@]2(O)C(=O)C3=C(O)c4c(O)cccc4[C@@](C)(O)[C@H]3C[C@@H]12
not listed: [3]
inactive: all other assays above

[Cl-].[Cl-].[Hg+2]
active: [1] 12.1 µM | [2] 13.5 µM | [3] 8.14 µM | [4] 11.8 µM | [5] 7.96 µM | [6] 12.2 µM | [7] 20.8 µM | [8] 12.8 µM | [9] 13.2 µM | [10] 30.4 µM

Cc1cccc(N)c1N
active: [7] 9.01 µM
inactive: all other assays above

Oc1ccc2ccc3cccc4ccc1c2c34
inactive: [2] | [4] | [7] | [9]
active: [1] 20 µM | [3] 7.57 µM | [5] 8.34 µM | [6] 22.5 µM | [8] 26.7 µM | [10] 20 µM

CCNS(=O)(=O)C(F)(F)C(F)(F)C(F)(F)C(F)(F)C(F)(F)C(F)(F)C(F)(F)C(F)(F)F
inactive: [2] | [4] | [7] | [9] | [10]
active: [1] 28.8 µM and 44.8 µM and 47.8 µM | [2] 47.2 µM and 53.5 µM | [3] 19.3 µM and 28.3 µM and 36 µM | [4] 49.2 µM and 49.6 µM | [5] 5.73 µM and 13.5 µM | [6] 30.1 µM and 23.3 µM and 47.3 µM | [7] 46.2 µM | [8] 20.9 µM and 30.5 µM and 43.7 µM | [9] 46.1 µM | [10] 41.5 µM and 47.7 µM

O=C(O)C1C2CCC(O2)C1C(=O)O (stereo unspecified)
active: [5] 18.6 µM | [6] 6.83 µM
inactive: all other assays above

[O-][Cl+]O
inactive: all assays above

N#CC(Br)Br
inactive: all assays above

c1ccc(N=Nc2ccccc2)cc1
inactive: all assays above

CC(O)CCO (stereo unspecified)
inactive: all assays above

C[N+](C)(C)CC1CO1 (stereo unspecified)
inactive: all assays above

Cc1ccc([N+](=O)[O-])cc1
inactive: all assays above

C1=Cc2cccc3cccc1c23
not listed: [3]
inactive: all other assays above

CCCCOC(=O)c1ccccc1C(=O)OCc1ccccc1
active: [5] 20 µM
not listed: [2]
inactive: all other assays above

CN(C)c1ccc(C(=O)c2ccc(N(C)C)cc2)cc1
not listed: [2]
inactive: all other assays above

CCN(CC)CCO
not listed: [2]
inactive: all other assays above

CC(C)COC(=O)c1ccccc1C(=O)OCC(C)C
active: [5] 20 µM
not listed: [2]
inactive: all other assays above

O=Cc1ccco1
not listed: [2]
inactive: all other assays above

CCN(CC)N=O
not listed: [2]
inactive: all other assays above

Nc1ccc(Cl)cc1N
active: [5] 9.2 µM
not listed: [3]
inactive: all other assays above

O=[N+]([O-])c1ccc(Oc2ccc(Cl)cc2Cl)cc1
active: [4] 10.2 µM | [5] 13.5 µM
not listed: [3]
inactive: all other assays above

CCOC(=O)[C@]1(c2ccccc2)Oc2ccccc2[C@@H]1N
active: [1] 26.9 µM | [2] 30.2 µM | [5] 36.6 µM | [6] 33.6 µM
not listed: [3]
inactive: all other assays above

COc1cc(C=O)cc2c1[C@H](COC(N)=O)[C@]1(OC(C)=O)ON2C[C@H]2[C@@H]1N2C(C)=O
active: [1] 2.45 µM | [3] 1.25 µM | [4] 0.565 µM | [5] 1 µM | [6] 0.144 µM | [7] 11.6 µM | [8] 13 µM | [9] 3.36 µM | [10] 20 µM

CCCCC(CC)COC(=O)c1ccc(C(=O)OCC(CC)CCCC)c(C(=O)OCC(CC)CCCC)c1 (stereo unspecified)
not listed: [3]
inactive: all other assays above

— PubChem BioAssay (EPA / NIEHS)
